# Records with an inconclusive call do not appear. Where a call stands in place of a potency, no number is given. A number with no mark means an inactive call. Active and inactive are the calls of the source. Unless noted, the call rests on the fitted dose curve; in most records, active means well fitted curve in the direction sought with a large enough effect in the repeat runs; inconclusive means weak or mixed curves; inactive means no such curve, though single readings can be large; an effect the other way counts as inactive or inconclusive.
# Key:
# [1] = qHTS assay to identify small molecule antagonists of the thyroid receptor (TR) signaling pathway - cell viability counter screen (AID 743064); further: nearly all actives have a fitted effect of over 50% in size; further: potency means the concentration at half of the fitted maximal effect
# Procedure, shortened: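 Same-well viability check: GH3.TRE-Luc cells stimulated with 1 nM T3 alongside test compound for 23.5 h, followed by CellTiter-Fluor fluorescence.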
# [2] = qHTS assay to identify small molecule antagonists of the thyroid receptor (TR) signaling pathway (AID 743065); further: nearly all actives have a fitted effect of over 55% in size; further: potency means the concentration at half of the fitted maximal effect
# Procedure, shortened: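 GH3.TRE-Luc rat pituitary cells (two TREs driving luciferase) were dosed with compound, then stimulated with 1 nM T3 (final) for 23.5 h at 37 C. ONE-Glo luminescence was the read-out, with CellTiter-Fluor fluorescence as the cytotoxicity counter-screen.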
# [3] = qHTS assay to identify small molecule antagonists of the estrogen receptor alpha (ER-alpha) signaling pathway - cell viability counter screen (AID 743074; calls by dose curve;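 further: HEK293 cells carrying ER-alpha-UAS-bla reporter stimulated with 17beta-estradiol; nearly all actives have a fitted effect of over 45% in size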; further: potency means the concentration at half of the fitted maximal effect)
# [4] = biological target: Estrogen receptor (Homo sapiens) (UniProt P03372); assay: qHTS assay to identify small molecule agonists of the estrogen receptor alpha (ER-alpha) signaling pathway (AID 743075; calls by dose curve;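 further: HEK293 GripTite cells with ER-alpha and UAS-driven beta-lactamase reporter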; further: potency means the concentration at half of the fitted maximal effect)
# [5] = qHTS assay to identify small molecule antagonists of the estrogen receptor alpha (ER-alpha) signaling pathway using the BG1 cell line - cell viability counter screen (AID 743081);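 further: compound given together with 17beta-estradiol as the ER stimulus; nearly all actives have a fitted effect of over 45% in size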; further: potency means the concentration at half of the fitted maximal effect
# Aromatase (Homo sapiens) = Aromatase (Homo sapiens) (UniProt P11511); assay: qHTS assay to identify aromatase inhibitors (AID 743083); further: nearly all actives have a fitted effect of over 55% in size; further: potency means the concentration at half of the fitted maximal effect
# [6] = qHTS assay to identify aromatase inhibitors - cell viability counter screen (AID 743084);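 further: cells stimulated with testosterone during compound exposure; nearly all actives have a fitted effect of over 55% in size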; further: potency means the concentration at half of the fitted maximal effect
# [7] = biological target: Aryl hydrocarbon receptor (Homo sapiens) (UniProt P35869); assay: qHTS assay to identify small molecule that activate the aryl hydrocarbon receptor (AhR) signaling pathway (AID 743085); further: nearly all actives have a fitted effect of over 15% in size; further: potency means the concentration at half of the fitted maximal effect;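 on activation: HG2L7.5c1 human HepG2 liver cells with stably integrated DRE-driven firefly reporter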
# Procedure, shortened: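 Reporter assay in engineered HepG2 line HG2L7.5c1, whose plasmid carries twenty dioxin responsive elements upstream of firefly luciferase. Treatment lasted 24 h at 37C; ONE-Glo luminescence gauged induction.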
# [8] = qHTS assay to identify small molecule that activate the aryl hydrocarbon receptor (AhR) signaling pathway - cell viability counter screen (AID 743086); further: nearly all actives have a fitted effect of over 45% in size; further: potency means the concentration at half of the fitted maximal effect
# Procedure, shortened: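 HepG2-AhR-luc (HG2L7.5c1) cells, 4000/well, treated 24 h at 37 C with compound; viability measured as CellTiter-Fluor fluorescence after 30 min in the same wells as the luciferase read.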
# [9] = qHTS assay to identify small molecule antagonists of the peroxisome proliferator-activated receptor gamma (PPARg) signaling pathway - cell viability counter screen (AID 743194); settings: Potency: co-treated with 50 nM rosiglitazone unless noted; further: nearly all actives have a fitted effect of over 55% in size; further: potency means the concentration at half of the fitted maximal effect
# Procedure, shortened: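 Cytotoxicity counter screen in PPARg-bla HEK293H cells, same wells as reporter assay. Compounds plus 50 nM rosiglitazone (final) for 17 h at 37 C, then viability read by CellTiter-Glo luminescence.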
# [10] = qHTS assay for small molecule agonists of the antioxidant response element (ARE) signaling pathway - cell viability counter screen (AID 743203; calls by dose curve; further: nearly all actives have a fitted effect of over 55% in size; further: potency means the concentration at half of the fitted maximal effect)
# Procedure, shortened: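 ATP content via CellTiter-Glo luminescence served as the viability measure. Cells: ARE-bla HepG2, 2,000 per well. Exposure: 16 hrs, 37C/5% CO2.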
# [11] = qHTS assay for small molecule activators of the heat shock response signaling pathway - cell viability counter screen (AID 743209); further: nearly all actives have a fitted effect of over 50% in size; further: potency means the concentration at half of the fitted maximal effect
# Procedure, shortened: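 Compounds dissolved in DMSO were added to overnight-plated HSE-bla HeLa cells and left 5 h at 37 C. Cell viability was quantified by luminescence using CellTiter-Glo.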
# [12] = test system: thyroid hormone receptor (rat, GH3 cells); assay: qHTS assay to identify small molecule agonists of the thyroid receptor (TR) signaling pathway (AID 743066; calls by dose curve; further: potency means the concentration at half of the fitted maximal effect)
# [13] = qHTS assay for small molecule agonists of the antioxidant response element (ARE) signaling pathway (AID 743202; active means well fitted activation curve with a large enough effect in the signal ratio in the repeat runs, not every such curve was filed as active; the % refers to the signal ratio; further: potency means the concentration at half of the fitted maximal effect)
# Procedure, shortened: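 HepG2 ARE-bla reporter line, 2,000 cells/well; 5 h preincubation 37 C/5% CO2; compound (DMSO) 16 h 37 C; B/G FRET substrate 2 h RT; fluorescence intensity.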
# [14] = biological target: Estrogen receptor (Homo sapiens) (UniProt P03372); assay: qHTS assay to identify small molecule antagonists of the estrogen receptor alpha (ER-alpha) signaling pathway (AID 743069; active means well fitted curve in the direction sought with a large enough effect in the signal ratio in the repeat runs, not every such curve was filed as active; the % refers to the signal ratio; further: potency means the concentration at half of the fitted maximal effect)
# Procedure, shortened: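 Beta-lactamase FRET fluorescence is read after 2 hr at room temperature with LiveBLAzer B/G substrate. Before that, ER-alpha-bla HEK293 cells sit 4 hr after plating, then receive compound plus 17beta-estradiol and incubate 18 hr at 37C.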
# [15] = biological target: Estrogen receptor (Homo sapiens) (UniProt P03372); assay: qHTS assay to identify small molecule agonists of the estrogen receptor alpha (ER-alpha) signaling pathway using the BG1 cell line (AID 743079); settings: BG1Luc4E2 cells, ERE-luciferase agonist, 22 h; activation: at 70.3 µM (top of the series); further: nearly all actives have a fitted effect of over 20% in size
# [16] = qHTS assay to identify small molecule antagonists of the estrogen receptor alpha (ER-alpha) signaling pathway using the BG1 cell line (AID 743080; calls by dose curve;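 further: BG1 cells stimulated with 17beta-estradiol alongside compound; nearly all actives have a fitted effect of over 25% in size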)
# Procedure, shortened: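 Luminescence from a 4×ERE-luciferase reporter in BG1-Luc-4E2 cells served as read-out. Cells, pre-cultured 5 days in stripped-serum phenol-red-free medium, were exposed to compound with 17beta-estradiol co-stimulation for 21.5 h at 37 C.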
# [17] = qHTS assay for small molecule activators of the heat shock response signaling pathway (AID 743210; active means well fitted activation curve with a large enough effect in the signal ratio in the repeat runs, with a control signal flat, not every such curve was filed as active; the % refers to the signal ratio;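 further: HeLa cells with beta-lactamase reporter driven by heat shock elements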)
# Procedure, shortened: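 Beta-lactamase reporter read-out: FRET substrate fluorescence after 2.5 h at RT, following 5 h compound treatment at 37 C of HeLa cells carrying HSE-driven bla reporter; quantitative HTS format.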
# [18] = biological target: Peroxisome proliferator-activated receptor gamma (Homo sapiens) (UniProt P37231); assay: qHTS assay to identify small molecule agonists of the peroxisome proliferator-activated receptor gamma (PPARg) signaling pathway (AID 743094; active means well fitted activation curve with a large enough effect in the signal ratio in the repeat runs, not every such curve was filed as active; the % refers to the signal ratio; further: potency means the concentration at half of the fitted maximal effect)
# Procedure, shortened: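 Agonism was assessed in a beta-lactamase reporter system, HEK293H cells with a stably integrated UAS-bla construct under PPARg control; the 17 h treatment at 37C preceded a 1 h room-temperature FRET substrate read.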
# [19] = biological target: Peroxisome proliferator-activated receptor gamma (Homo sapiens) (UniProt P37231); assay: qHTS assay to identify small molecule antagonists of the peroxisome proliferator-activated receptor gamma (PPARg) signaling pathway (AID 743191; calls by dose curve; further: nearly all actives have a fitted effect of over 30% in size)
# Procedure, shortened: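 GeneBLAzer PPARg UAS-bla HEK293H cells, 5 h post-plating, exposed to compounds 17 h at 37C. LiveBLAzer B/G FRET substrate added for 1 h at room temperature; beta-lactamase reporter read by fluorescence intensity.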
# Chain of Aryl hydrocarbon receptor (Homo sapiens) (P35869 whole entry, looked up): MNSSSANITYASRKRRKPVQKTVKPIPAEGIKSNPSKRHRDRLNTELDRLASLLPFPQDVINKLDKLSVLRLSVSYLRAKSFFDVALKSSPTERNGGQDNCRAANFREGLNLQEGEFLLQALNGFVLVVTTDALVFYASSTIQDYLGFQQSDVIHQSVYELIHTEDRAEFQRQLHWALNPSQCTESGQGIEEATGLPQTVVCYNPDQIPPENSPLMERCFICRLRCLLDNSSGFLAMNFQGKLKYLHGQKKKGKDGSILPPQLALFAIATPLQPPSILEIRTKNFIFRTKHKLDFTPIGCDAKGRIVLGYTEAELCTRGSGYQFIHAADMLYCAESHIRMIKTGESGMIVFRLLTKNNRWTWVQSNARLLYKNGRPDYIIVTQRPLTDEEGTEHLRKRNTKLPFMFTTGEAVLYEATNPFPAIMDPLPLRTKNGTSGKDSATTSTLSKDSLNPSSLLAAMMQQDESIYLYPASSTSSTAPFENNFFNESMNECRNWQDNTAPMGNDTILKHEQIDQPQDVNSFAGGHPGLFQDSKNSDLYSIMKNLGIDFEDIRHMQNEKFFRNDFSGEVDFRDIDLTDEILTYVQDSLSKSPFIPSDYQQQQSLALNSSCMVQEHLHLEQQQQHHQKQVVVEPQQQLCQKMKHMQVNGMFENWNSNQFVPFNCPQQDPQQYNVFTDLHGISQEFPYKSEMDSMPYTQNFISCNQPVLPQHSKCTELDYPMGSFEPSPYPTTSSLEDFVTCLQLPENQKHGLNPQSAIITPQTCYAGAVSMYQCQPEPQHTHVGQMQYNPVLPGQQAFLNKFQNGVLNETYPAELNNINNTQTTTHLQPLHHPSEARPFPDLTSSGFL
# Chain of Estrogen receptor (Homo sapiens) (P03372 whole entry, looked up): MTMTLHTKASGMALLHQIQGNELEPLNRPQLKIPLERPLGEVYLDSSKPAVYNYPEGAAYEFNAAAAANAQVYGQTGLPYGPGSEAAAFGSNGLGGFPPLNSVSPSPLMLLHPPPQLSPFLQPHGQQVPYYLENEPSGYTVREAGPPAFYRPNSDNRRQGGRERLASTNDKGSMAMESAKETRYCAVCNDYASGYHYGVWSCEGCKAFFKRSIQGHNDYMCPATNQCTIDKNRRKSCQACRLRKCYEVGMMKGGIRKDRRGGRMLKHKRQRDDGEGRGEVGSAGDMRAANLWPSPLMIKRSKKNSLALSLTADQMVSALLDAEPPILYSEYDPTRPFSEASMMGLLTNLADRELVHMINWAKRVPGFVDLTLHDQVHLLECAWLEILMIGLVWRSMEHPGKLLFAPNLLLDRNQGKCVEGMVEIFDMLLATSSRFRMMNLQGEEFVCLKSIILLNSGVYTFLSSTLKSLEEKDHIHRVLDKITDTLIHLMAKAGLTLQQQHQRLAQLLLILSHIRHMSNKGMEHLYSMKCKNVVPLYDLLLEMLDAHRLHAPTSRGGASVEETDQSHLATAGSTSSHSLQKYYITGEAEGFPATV
# Chain of Aromatase (Homo sapiens) (P11511 whole entry, looked up): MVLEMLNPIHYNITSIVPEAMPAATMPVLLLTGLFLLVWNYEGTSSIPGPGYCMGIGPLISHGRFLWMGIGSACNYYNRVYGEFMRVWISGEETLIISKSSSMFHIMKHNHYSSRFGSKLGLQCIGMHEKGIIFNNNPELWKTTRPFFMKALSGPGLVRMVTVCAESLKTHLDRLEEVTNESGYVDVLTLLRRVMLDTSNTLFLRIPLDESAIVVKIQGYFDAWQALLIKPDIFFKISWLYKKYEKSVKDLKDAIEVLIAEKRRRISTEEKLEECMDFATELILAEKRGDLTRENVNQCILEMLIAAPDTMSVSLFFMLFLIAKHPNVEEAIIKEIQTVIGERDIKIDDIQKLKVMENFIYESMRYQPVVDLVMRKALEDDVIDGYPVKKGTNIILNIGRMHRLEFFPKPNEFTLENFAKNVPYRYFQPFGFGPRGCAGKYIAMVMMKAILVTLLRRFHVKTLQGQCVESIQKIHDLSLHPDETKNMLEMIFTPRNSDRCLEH
# Chain of Peroxisome proliferator-activated receptor gamma (Homo sapiens) (P37231 whole entry, looked up): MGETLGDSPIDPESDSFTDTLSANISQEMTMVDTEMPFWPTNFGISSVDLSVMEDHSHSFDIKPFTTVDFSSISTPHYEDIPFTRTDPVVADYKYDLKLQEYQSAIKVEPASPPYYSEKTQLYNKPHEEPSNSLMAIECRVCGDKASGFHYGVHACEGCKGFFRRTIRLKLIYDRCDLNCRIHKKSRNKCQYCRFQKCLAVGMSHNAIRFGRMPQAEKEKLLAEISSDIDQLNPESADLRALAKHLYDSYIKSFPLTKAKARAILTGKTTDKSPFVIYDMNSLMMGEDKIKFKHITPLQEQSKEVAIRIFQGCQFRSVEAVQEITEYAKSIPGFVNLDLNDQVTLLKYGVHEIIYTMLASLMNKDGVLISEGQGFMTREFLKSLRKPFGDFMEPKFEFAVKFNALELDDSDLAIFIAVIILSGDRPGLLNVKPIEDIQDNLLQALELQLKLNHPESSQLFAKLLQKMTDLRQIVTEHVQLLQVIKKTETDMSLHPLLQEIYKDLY
smiles,measurement,setting,value
[Cl][Hg][c]1ccccc1,Potency,[1],0.243 µM (active)
same,Potency,[2],0.0863 µM (active)
same,Potency,[3],12.3 µM (active)
same,Potency,[4],4.36 µM [fluorescent] (active)
same,Potency,[5],30.6 µM (active)
same,Potency,Aromatase (Homo sapiens),1.37 µM (active)
same,Potency,[6],1.93 µM (active)
same,Potency,[7],inactive
same,Potency,[8],5.45 µM (active)
same,Potency,[9],0.776 µM (active)
same,Potency,[10],1.72 µM (active)
same,Potency,[11],3.09 µM (active)
CC(=O)[O-].CC(=O)[O-].O.O.O.[Pb+2],Potency,[1],inactive
same,Potency,[12],inactive
same,Potency,[3],inactive
same,Potency,[5],inactive
same,Potency,Aromatase (Homo sapiens),inactive
same,Potency,[6],inactive
same,Potency,[7],inactive
same,Potency,[8],inactive
same,Potency,[9],inactive
same,Potency,[13],2.73 µM (active)
same,Potency,[10],inactive
same,Potency,[11],inactive
CC(=O)O.CC(=O)O.CC(=O)O.CC(=O)O.CC(=O)O.CC(=O)O.CC(=O)O.O.O.[Cr].[Cr].[Cr],Potency,[1],inactive
same,Potency,[12],inactive
same,Potency,[3],inactive
same,Potency,[5],inactive
same,Potency,Aromatase (Homo sapiens),inactive
same,Potency,[6],inactive
same,Potency,[7],inactive
same,Potency,[8],inactive
same,Potency,[10],inactive
same,Potency,[11],inactive
CC(=O)[O-].CC(=O)[O-].CC(=O)[O-].[Cr+3],Potency,[1],54.3 µM (active)
same,Potency,[12],inactive
same,Potency,[3],inactive
same,Potency,[5],inactive
same,Potency,[8],inactive
same,Potency,[9],inactive
same,Potency,[10],inactive
same,Potency,[11],inactive
O=C(O)CCCCCCNC1c2ccccc2CCc2ccccc21,Potency,[1],inactive
same,Potency,[12],23.7 µM (active)
same,Potency,[14],inactive
same,Potency,[4],inactive
same,Potency,[15],inactive
same,Potency,[16],inactive
same,Potency,[5],inactive
same,Potency,[6],inactive
same,Potency,[9],inactive
same,Potency,[13],inactive
same,Potency,[10],inactive
same,Potency,[11],inactive
same,Potency,[17],inactive
CC(C)=CC1C(C(=O)OC(C#N)c2cccc(Oc3ccccc3)c2)C1(C)C (configuration not stated),Potency,[1],inactive
same,Potency,[12],inactive
same,Potency,[5],inactive
same,Potency,Aromatase (Homo sapiens),inactive
same,Potency,[6],inactive
same,Potency,[7],inactive
same,Potency,[8],inactive
same,Potency,[18],inactive
same,Potency,[19],inactive
same,Potency,[9],inactive
same,Potency,[13],inactive
same,Potency,[10],inactive
same,Potency,[11],inactive
O=C(O)[C@H](O)[C@@H](O)C(=O)O,Potency,[1],inactive
same,Potency,[12],inactive
same,Potency,[14],inactive
same,Potency,[3],inactive
same,Potency,[4],inactive
same,Potency,[15],inactive
same,Potency,[16],inactive
same,Potency,[5],inactive
same,Potency,Aromatase (Homo sapiens),inactive
same,Potency,[6],inactive
same,Potency,[7],inactive
same,Potency,[8],inactive
same,Potency,[9],inactive
same,Potency,[13],inactive
same,Potency,[10],inactive
same,Potency,[11],inactive
O=[N+]([O-])c1cccc2cccc([N+](=O)[O-])c12,Potency,[1],inactive
same,Potency,[12],inactive
same,Potency,[3],inactive
same,Potency,[5],inactive
same,Potency,[6],inactive
same,Potency,[9],inactive
same,Potency,[13],9.73 µM (active)
same,Potency,[10],inactive
same,Potency,[11],inactive
Clc1ccc(C(Cl)(Cl)Cl)cc1Cl,Potency,[1],inactive
same,Potency,[14],inactive
same,Potency,[3],inactive
same,Potency,[4],inactive
same,Potency,[15],inactive
same,Potency,[16],inactive
same,Potency,[5],inactive
same,Potency,Aromatase (Homo sapiens),inactive
same,Potency,[6],inactive
same,Potency,[7],26.7 µM (active)
same,Potency,[18],inactive
same,Potency,[19],inactive
same,Potency,[9],inactive
same,Potency,[10],inactive
same,Potency,[11],inactive
same,Potency,[17],inactive
CN,Potency,[1],inactive
same,Potency,[12],inactive
same,Potency,[3],inactive
same,Potency,[5],inactive
same,Potency,Aromatase (Homo sapiens),inactive
same,Potency,[6],inactive
same,Potency,[7],inactive
same,Potency,[8],inactive
same,Potency,[9],inactive
same,Potency,[10],inactive
same,Potency,[11],inactive
same,Potency,[17],inactive
c1cc[n+]2c(c1)-c1cccc[n+]1CC2,Potency,[1],inactive
same,Potency,[12],inactive
same,Potency,[14],inactive
same,Potency,[3],inactive
same,Potency,[4],inactive
same,Potency,Aromatase (Homo sapiens),inactive
same,Potency,[6],inactive
same,Potency,[8],inactive
same,Potency,[18],inactive
same,Potency,[19],inactive
same,Potency,[9],inactive
same,Potency,[13],10.6 µM (active)
same,Potency,[10],inactive
same,Potency,[11],inactive
CC(=O)[O-].CC(=O)[O-].[Co+2],Potency,[1],inactive
same,Potency,[12],inactive
same,Potency,[3],inactive
same,Potency,[5],inactive
same,Potency,Aromatase (Homo sapiens),inactive
same,Potency,[6],inactive
same,Potency,[7],inactive
same,Potency,[9],inactive
same,Potency,[10],inactive
same,Potency,[11],inactive
CCN1CCC2(CC1)COc1cc3c(cc12)N(C(=O)c1ccc(-c2ccc(-c4nnc(C)o4)cc2C)cc1)CC3,Potency,[1],14.2 µM (active)
same,Potency,[2],2.52 µM (active)
same,Potency,[3],50.7 µM (active)
same,Potency,[4],inactive
same,Potency,Aromatase (Homo sapiens),28.3 µM (active)
same,Potency,[6],39.9 µM (active)
same,Potency,[7],inactive
same,Potency,[8],28.3 µM (active)
same,Potency,[9],7.16 µM (active)
same,Potency,[10],7.1 µM (active)
same,Potency,[11],45.2 µM (active)
CCC[CH2][Sn]([CH2]CCC)([CH2]CCC)[O][Sn]([CH2]CCC)([CH2]CCC)[CH2]CCC,"activity change, negative = cytotoxic",[1],15.8% [at 8.44 µM]
same,"activity, negative = inhibition",[2],7.29% [at 8.44 µM]
same,Potency,[3],0.852 µM (active)
same,Potency,Aromatase (Homo sapiens),2.67 µM (active)
same,Potency,[6],2.12 µM (active)
same,activation,[7],-11.8% [at 8.47 µM]
same,Potency,[8],2.67 µM (active)
same,Potency,[18],0.676 µM (active)
same,Potency,[9],0.427 µM (active)
same,Potency,[10],0.238 µM (active)
same,Potency,[11],0.38 µM (active)
O=c1[nH]c(Cl)c(Cl)cc1Cl,Potency,[1],inactive
same,Potency,[12],inactive
same,Potency,[3],inactive
same,Potency,[5],inactive
same,Potency,Aromatase (Homo sapiens),inactive
same,Potency,[6],inactive
same,Potency,[18],inactive
same,Potency,[9],inactive
same,Potency,[10],inactive
same,Potency,[11],inactive
same,Potency,[17],inactive
CC[C@H](C)[C@H]1O[C@]2(C=C[C@@H]1C)C[C@@H]1C[C@@H](C/C=C(\C)[C@@H](O[C@H]3C[C@H](OC)[C@@H](O[C@H]4C[C@H](OC)[C@@H](NC)[C@H](C)O4)[C@H](C)O3)[C@@H](C)/C=C/C=C3\CO[C@@H]4[C@H](O)C(C)=C[C@@H](C(=O)O1)[C@]34O)O2,Potency,[1],1.22 µM (active)
same,Potency,[14],30.9 µM [cytotoxic] (active)
same,Potency,[3],13.8 µM (active)
same,Potency,[5],30.6 µM (active)
same,Potency,Aromatase (Homo sapiens),4.86 µM (active)
same,Potency,[6],9.69 µM (active)
same,Potency,[7],inactive
same,Potency,[8],4.33 µM (active)
same,Potency,[9],2.45 µM (active)
same,Potency,[10],4.33 µM (active)
same,Potency,[11],13.8 µM (active)
C[N+]1(C)[C@@H]2CC[C@H]1CC(OC(=O)C(CO)c1ccccc1)C2 (some centres not stated),Potency,[1],inactive
same,Potency,[12],inactive
same,Potency,[3],inactive
same,Potency,[16],inactive
same,Potency,[5],inactive
same,Potency,Aromatase (Homo sapiens),inactive
same,Potency,[6],inactive
same,Potency,[7],inactive
same,Potency,[8],inactive
same,Potency,[18],inactive
same,Potency,[10],inactive
same,Potency,[11],inactive
same,Potency,[17],inactive

# — PubChem BioAssay (Tox21)
